Experimental findings from PubChem BioAssay (Tox21) are described below.

“And” between values parts separate entries of the source, which are not always exact repeats. Identical values can stand only once. Inconclusive results are not listed. The source holds several records for some structures; these can differ, active in one and inactive in another. The source made the active and inactive calls. Unless noted, calls follow the shape of the dose curve; as a rule, active = well fitted curve in the direction sought with a large enough effect in the repeat runs; inconclusive = weak or mixed curves; inactive = no such curve, though single readings can be large; an effect the other way counts as inactive or inconclusive.

Test [1] in a line: qHTS assay to identify small molecule antagonists of the glucocorticoid receptor (GR) signaling pathway - cell viability counter screen (AID 720693). Also: nearly all actives have a fitted effect of over 55% in size. Also: potency is read from the fitted curve at half-maximal effect. A general note: qHTS replaces the single test concentration by a dilution series.
Test [2] in a line: qHTS assay for identifying genotoxic compounds that show differential cytotoxicity against isogenic chicken DT40 cell lines with known DNA damage response pathways - wild type cell line (AID 743012). Also: nearly all actives have a fitted effect of over 60% in size. Also: potency is read from the fitted curve at half-maximal effect. The essentials: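 Quantitative HTS on parental DT40 cells: 40 h compound treatment at 37 C/5% CO2, with viability then determined by CellTiter-Glo luminescence. Values serve as the DNA repair-proficient reference for differential cytotoxicity.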

A short description of test [3]: qHTS assay for identifying genotoxic compounds that show differential cytotoxicity against isogenic chicken DT40 cell lines with known DNA damage response pathways - Rev3 mutant cell line (AID 743014). Also: nearly all actives have a fitted effect of over 55% in size. Also: potency is read from the fitted curve at half-maximal effect.
Test [4] in a line: qHTS assay for identifying genotoxic compounds that show differential cytotoxicity against isogenic chicken DT40 cell lines with known DNA damage response pathways - Rad54/Ku70 mutant cell line (AID 743015). Also: nearly all actives have a fitted effect of over 60% in size. Also: potency is read from the fitted curve at half-maximal effect.
A short description of test [5]: qHTS assay to identify small molecule antagonists of the androgen receptor (AR) signaling pathway - cell viability counter screen (AID 743033; also: nearly all actives have a fitted effect of over 45% in size; also: potency is read from the fitted curve at half-maximal effect).
In test [6] the target is Androgen receptor (Homo sapiens) (UniProt P10275). The experiment in a line: qHTS assay to identify small molecule antagonists of the androgen receptor (AR) signaling pathway (AID 743035; active = well fitted inhibition curve with a large enough effect in the signal ratio in the repeat runs, not every such curve was filed as active; the % refers to the signal ratio; also: potency is read from the fitted curve at half-maximal effect). The essentials: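 Cell line: GeneBLAzer AR-UAS-bla GripTite (HEK293). Stimulus: R1881 added after compound. Exposure: 16 h, 37C, 5% CO2. Readout: LiveBLAzer B/G FRET fluorescence after 2 h at room temperature.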

For test [7] the target is unchanged. The experiment in a line: qHTS assay to identify small molecule agonists of the androgen receptor (AR) signaling pathway (AID 743036; active = well fitted activation curve with a large enough effect in the signal ratio in the repeat runs, with a control signal flat, not every such curve was filed as active; the % refers to the signal ratio; also: potency is read from the fitted curve at half-maximal effect). The procedure, abridged:
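Reporter line: GeneBLAzer AR-UAS-bla-GripTite (HEK293). Steps: plate cells, 4 h rest, add compounds, 16 h at 37C, add LiveBLAzer B/G substrate, 2 h at RT, read fluorescence.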

The target is the same in test [8]. The experiment in a line: qHTS assay to identify small molecule agonists of the androgen receptor (AR) signaling pathway using the MDA cell line (AID 743040; also: nearly all actives have a fitted effect of over 20% in size). Particulars: MDA-kb2 AR-luc cells, MMTV luciferase, 16 h; activity change: at 70.3 µM (top of the series), stronger effect = higher value. The procedure, abridged: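 Luminescence from ONE-Glo, read after 30 min at room temperature, reflects MMTV-driven luciferase in MDA-kb2 cells (AR- and GR-responsive). Treatment lasted 16 h at 37C, 0% CO2.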

Test [9] can be described thus: qHTS assay to identify small molecule antagonists of the androgen receptor (AR) signaling pathway using the MDA cell line - cell viability counter screen (AID 743041; also: nearly all actives have a fitted effect of over 45% in size). The procedure, abridged:
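Viability counter screen run alongside the AR antagonist reporter: cells seeded 5 h before compound, R1881 added, 16 h incubation at 37C without CO2, fluorescent CellTiter-Fluor signal quantified.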

Test [10] deals with Androgen receptor (Homo sapiens) (UniProt P10275). The experiment in a line: qHTS assay to identify small molecule antagonists of the androgen receptor (AR) signaling pathway using the MDA cell line (AID 743042; also: nearly all actives have a fitted effect of over 55% in size). The procedure, abridged: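 MDA-kb2 cells (human breast carcinoma, stably carrying an MMTV-luciferase reporter responsive to AR and GR) were plated at 3,000 cells/well and preincubated 5 hr at 37C, then given compound plus R1881 agonist for 16 h. ONE-Glo luminescence was read.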

Androgen receptor (Homo sapiens), sequence (P10275 whole entry, looked up): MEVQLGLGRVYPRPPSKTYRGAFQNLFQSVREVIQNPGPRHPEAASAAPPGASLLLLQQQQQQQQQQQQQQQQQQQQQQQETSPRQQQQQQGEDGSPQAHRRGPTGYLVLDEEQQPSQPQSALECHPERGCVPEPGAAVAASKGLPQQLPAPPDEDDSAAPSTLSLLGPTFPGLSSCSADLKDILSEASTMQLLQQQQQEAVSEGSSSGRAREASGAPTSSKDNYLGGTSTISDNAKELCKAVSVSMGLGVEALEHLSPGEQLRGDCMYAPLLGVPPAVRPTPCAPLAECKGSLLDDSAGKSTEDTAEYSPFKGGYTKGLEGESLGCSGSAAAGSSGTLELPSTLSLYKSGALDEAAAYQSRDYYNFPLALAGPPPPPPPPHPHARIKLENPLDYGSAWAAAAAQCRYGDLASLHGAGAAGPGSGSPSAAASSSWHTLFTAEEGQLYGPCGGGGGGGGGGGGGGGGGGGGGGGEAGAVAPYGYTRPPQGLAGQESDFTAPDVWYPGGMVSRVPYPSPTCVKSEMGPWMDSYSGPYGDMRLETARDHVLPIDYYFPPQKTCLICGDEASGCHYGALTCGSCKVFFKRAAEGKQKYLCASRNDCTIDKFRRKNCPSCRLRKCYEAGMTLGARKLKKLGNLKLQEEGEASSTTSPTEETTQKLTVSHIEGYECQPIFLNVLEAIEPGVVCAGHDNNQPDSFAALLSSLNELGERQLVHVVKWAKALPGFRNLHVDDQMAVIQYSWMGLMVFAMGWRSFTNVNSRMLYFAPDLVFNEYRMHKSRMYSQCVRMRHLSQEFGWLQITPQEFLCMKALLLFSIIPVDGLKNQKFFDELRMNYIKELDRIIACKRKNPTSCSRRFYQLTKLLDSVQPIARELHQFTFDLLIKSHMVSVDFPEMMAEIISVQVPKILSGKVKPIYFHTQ

Turning to `CCCCC#N`, the Potency result in [1], in test [2], in [3], in test [4] and in [5] was “inactive” each time.
For the molecule `CCC1(C2=NCCN2)Cc2ccccc2O1` (stereo not drawn), the Potency entry in test [1], in test [5], in [8], in test [9] and in test [10] was “inactive” each time. For the same molecule, the Potency in test [2] is 5.31 µM (active); in [3], 5.31 µM (active); in test [4], 6.68 µM (active); in [6], 19 µM (active); in [7], 23.9 µM (active).
For the molecule `O=C(Cl)OCCOCCOC(=O)Cl`, the Potency result in test [1], in test [2], in [3], in test [4], in test [5] and in test [7] was “inactive” each time. Besides, the Potency result in test [8], in [9] and in test [10] was “inactive” throughout.
`CCCCCCCCCCCC[N+](C)(C)CCOc1ccccc1`: the Potency is 17.4 µM (active) in [1]; 1.88 µM (active) and 6.11 µM (active) in test [2]; 2.37 µM (active) and 3.86 µM (active) in test [3]; 2.66 µM (active) and 6.11 µM (active) in test [4]; 23.9 µM (active) and 15.5 µM (active) in [5].
Take `O=C(O)c1cc(I)cc(I)c1I`: the Potency entry in [1], in test [2], in [3], in [4] and in test [5] was “inactive” throughout.
`C=CC(=O)OCC`: the Potency entry in [1], in test [2], in [3] and in test [4] was “inactive” throughout.
On to `CCC1(CCC(C)C)C(=O)NC(=O)NC1=O`, for which the Potency result in [1], in test [2], in test [3], in [4], in [5] and in test [6] was “inactive” each time. Moreover, the Potency result in test [8], in test [9] and in test [10] was “inactive” in each case.
On to `CCCCC1C(=O)NC(=O)N(C2CCCCC2)C1=O` (stereo not drawn), for which the Potency result in test [1], in test [2], in test [3], in test [4], in test [5] and in test [9] was “inactive” throughout.
As to `NNCCO`, the Potency result in test [1], in test [2], in [3], in [4], in test [5] and in test [9] was “inactive” throughout.
With `C[C@@H]1C[C@@H]([C@H](O)CC2CC(=O)NC(=O)C2)C(=O)[C@@H](C)C1`, the Potency entry in [1] and in test [9] was “inactive” throughout. For the same molecule, the Potency in test [2] is 59.6 nM (active) and 108 nM (active); in test [3], 119 nM (active) and 60.8 nM (active); in [4], 133 nM (active) and 121 nM (active); in [5], 379 nM (active) and 97.2 nM (active).
Take `C1CCNCC1`: the Potency result in test [1], in [2], in [3], in test [4], in test [5] and in test [9] was “inactive” in each case.
Regarding `CCOP(=S)(OCC)SCSc1cc(Cl)ccc1Cl`, the Potency entry in test [1], in test [2], in [3], in test [4], in test [5] and in test [9] was “inactive” in each case.
Regarding `CC(C)(C#N)C(C)(C)C#N`, the Potency entry in test [1], in [2], in [3], in test [4], in [5] and in test [9] was “inactive” in each case.
As for `CCC(C)(C)O`, the Potency result in test [1], in [2], in [3], in [4], in [5] and in test [9] was “inactive” each time.
As to `CCc1ccccc1N`, the Potency entry in test [1], in test [2], in [3], in test [4], in [5] and in test [9] was “inactive” in each case.
Turning to `CC(C)(C)NCC(O)c1ccccc1Cl` (stereo not drawn), the Potency result in test [1], in [2], in test [3], in test [4], in test [5] and in test [9] was “inactive” throughout.
Regarding `COc1ccccc1N1CCNCC1`, the Potency entry in test [1], in test [2], in [3], in test [4], in test [5] and in [9] was “inactive” in each case.
Consider `CCOC(=O)c1cncn1C(C)c1ccccc1` (stereo not drawn), for which the Potency entry in test [1], in [2], in test [3], in test [4], in [5] and in [9] was “inactive” throughout.
Turning to `CC(Cc1ccccc1)NCc1ccccc1Cl` (stereo not drawn), the Potency entry in test [1], in test [5] and in test [9] was “inactive” throughout. Moreover, the Potency in test [2] is 18.8 µM (active); in test [3], 15 µM (active); in test [4] it was 18.8 µM (active).
On to `COc1ccc(C(O)(c2cncnc2)C2CC2)cc1` (stereo not drawn), for which the Potency entry in [1], in [2], in [3], in test [4], in test [5] and in test [9] was “inactive” throughout.
As for `FC(Cl)(Cl)C(F)(Cl)Cl`, the Potency result in test [1], in [2], in test [3], in test [4], in test [5] and in [9] was “inactive” throughout.
As for `CCCCOC(=O)CCC(=O)OCCCC`, the Potency entry in [1], in test [2], in [3], in [4], in test [5] and in test [9] was “inactive” in each case.
For `Cc1ccccc1`, the Potency entry in test [1], in [2], in test [3], in [4], in [5] and in [9] was “inactive” each time.
In the case of `CCCSP(=S)(OCC)Oc1ccc(SC)cc1` (stereo not drawn), the Potency result in test [1], in [5] and in test [9] was “inactive” each time. Also, the Potency is 43.3 µM (active) in test [2], 15.4 µM (active) in test [3] and 27.3 µM (active) in test [4].
`CC(C)CCON=O`: the Potency result in test [1], in [2], in test [3], in [4], in test [5] and in test [9] was “inactive” each time.
Turning to `OC[P+](CO)(CO)CO`, the Potency result in [1], in [2], in test [3], in test [4], in [5] and in test [9] was “inactive” in each case.
With `CCc1cnc(C2=NC(C)(C(C)C)C(=O)N2)c(C(=O)O)c1` (stereo not drawn), the Potency result in [1], in test [2], in test [3], in test [4], in [5] and in test [9] was “inactive” throughout.
Take `CCCN(CCC)c1c([N+](=O)[O-])cc(C(C)C)cc1[N+](=O)[O-]`: the Potency entry in [1], in test [3], in test [5] and in test [9] was “inactive” throughout. In addition, the Potency result was “inactive and 61.1 µM (active)” in test [2]; “inactive and 54.5 µM (active)” in test [4].
